# Experimental data as given in the antibiotic and cytotoxicity screens of Wong et al. (2023).
# Screen size: about 39,000 compounds; about 3,300 (8.5%) were called active. This excerpt belongs to a sample that is enriched for actives.
# Tested on: HepG2
# Test: cytotoxicity call (relative viability < 0.9)
# Conditions: 10 µM
row,SMILES,cytotoxicity call
1,C[C@H](CCC(=O)NCC(=O)NCCS(=O)(=O)O)[C@H]1CC[C@H]2[C@@H]3[C@H](O)C[C@@H]4C[C@H](O)CC[C@]4(C)[C@H]3C[C@H](O)[C@]12C,active
2,CCOC(=O)[C@H](Cc1c[nH]c2ccccc12)NC(=O)Cn1cc(CN2C(=O)COC[C@H]2c2ccccc2)nn1,active
3,C[C@H]1CN([C@@H](C)CO)C(=O)Cc2cc(NC(=O)Nc3ccc(Cl)c(Cl)c3)ccc2O[C@H]1CN(C)S(=O)(=O)c1ccc(Oc2ccccc2)cc1,inactive
4,C[C@@H]1CCCCO[C@@H](CN(C)C(=O)CCC(F)(F)F)[C@H](C)CN([C@@H](C)CO)C(=O)c2cc(NC(=O)CCC(F)(F)F)ccc2O1,inactive
5,C[C@@H]1CCCCO[C@@H](CN(C)C(=O)Nc2cccc3ccccc23)[C@@H](C)CN([C@H](C)CO)C(=O)c2cc(NC(=O)C3CCCCC3)ccc2O1,inactive
6,COCCN1C[C@H]2[C@H](OC)CCN(S(=O)(=O)c3cn(C)cn3)[C@H]2C1,inactive
7,C[C@@H]1CN([C@H](C)CO)C(=O)c2cc(C#Cc3cccc(F)c3)cnc2O[C@@H]1CN(C)Cc1ccccn1,inactive
8,COc1ccc(S(=O)(=O)N(C)C[C@H]2OCCCC[C@@H](C)Oc3ccc(NC(=O)Nc4cccc5ccccc45)cc3C(=O)N([C@H](C)CO)C[C@H]2C)cc1,inactive
9,NC1CCN(C(=O)c2c[nH]c3ccccc23)CC1,inactive
10,O=C(CN1CCOCC1)N[C@H]1CC[C@H](CCNC(=O)C2CCC2)O[C@H]1CO,inactive
11,Cc1ccc(S(=O)(=O)Nc2ccc3c(c2)C(=O)N([C@H](C)CO)C[C@H](C)[C@@H](CN(C)Cc2ccc(C(F)(F)F)cc2)OCCCC[C@H](C)O3)cc1,active
12,C[C@@H]1CN([C@@H](C)CO)C(=O)c2cccc(NS(=O)(=O)c3cn(C)cn3)c2O[C@@H]1CN(C)Cc1ccccc1,inactive
13,COc1ccc2c3c([nH]c2c1)[C@H](CO)N(C[C@]13CCN(CC1)C(=O)Nc1cccc(c1)F)C(=O)c1ccc(cc1)F,inactive
14,Cc1noc(C)c1S(=O)(=O)Nc1ccc2c(c1)C(=O)N([C@H](C)CO)C[C@@H](C)[C@H](CN(C)Cc1ccccc1)OCCCC[C@H](C)O2,inactive
15,O=C(C[C@@H]1CC[C@H]2[C@@H](COC[C@H](O)CN2C(=O)Nc2ccc(C(F)(F)F)cc2)O1)NCCc1ccncc1,inactive
16,C[C@@H]1CN([C@H](C)CO)C(=O)c2cc(C3=CCCC3)cnc2O[C@H]1CN(C)C(=O)Nc1ccc(C(F)(F)F)cc1,inactive
17,C[C@@H]1CN([C@@H](C)CO)C(=O)c2cc(NC(=O)Nc3cccc4ccccc34)ccc2O[C@@H]1CN(C)C(=O)Nc1ccccc1,inactive
18,COc1ccc(NC(=O)N(C)C[C@@H]2OCCCC[C@@H](C)Oc3ccc(NS(=O)(=O)c4ccccc4)cc3C(=O)N([C@H](C)CO)C[C@H]2C)cc1,inactive
19,C[C@H](CO)N1C[C@H](C)[C@@H](CN(C)S(=O)(=O)c2ccc(F)cc2)Oc2ccc(NS(=O)(=O)c3cn(C)cn3)cc2C1=O,inactive
20,O=C1NC(=O)[C@@H](c2ccccc2)N1,inactive
21,C[C@@H]1CN([C@@H](C)CO)C(=O)c2c(c3ccccc3n2C)-c2ccccc2CO[C@@H]1CN(C)C(=O)Nc1ccccc1,inactive
22,C#CC1(O)CCC2C3CCC4=CC(=O)CCC4C3CCC21C (stereo not drawn),inactive
23,C[C@H](CO)N1C[C@H](C)[C@H](CN(C)C(=O)C2CCCCC2)OCCCC[C@H](C)Oc2ccc(NC(=O)NC3CCCCC3)cc2C1=O,active
24,CC(C)(O)C1CCC(C)(C2C(O)CC3(C)C4CC(OC5OC(CO)C(O)C(O)C5O)C5C(C)(C)C(OC6OCC(O)C(O)C6O)CCC56CC46CCC23C)O1 (stereo not drawn),inactive
25,O=c1c(O)c(O)cc2cccc(O)c(O)c1-2,active

row,SMILES,cytotoxicity call
1,NC(=O)CCN1C(=O)c2ccccc2C1=O,inactive
2,O=C1OC2(c3ccc(O)cc3Oc3cc(O)ccc32)c2ccccc21,inactive
3,C[C@@H]1CN([C@@H](C)CO)S(=O)(=O)c2ccc(Br)cc2O[C@H]1CN(C)Cc1ccc(-c2ccccc2)cc1,inactive
4,COc1ccc([Si](C)(C)[C@@H]2[C@@H](CC(=O)N3CCC[C@H]3CO)O[C@]3(C(=O)N(Cc4ccc(N5C(=O)c6cccc7cccc5c67)cc4)c4ccccc43)[C@H]2C)cc1,inactive
5,O=c1c(O)c(-c2cc(O)c(O)c(O)c2)oc2cc(O)cc(O)c12,inactive
6,COc1ccc(CN(C)C[C@H]2OCCCC[C@H](C)Oc3ccc(NC(=O)Nc4ccc5c(c4)OCO5)cc3C(=O)N([C@H](C)CO)C[C@@H]2C)cc1,inactive
7,C[C@@H]1CCCCO[C@@H](CN(C)CC2CCCCC2)[C@H](C)CN([C@H](C)CO)C(=O)c2cc(NC(=O)NC3CCCCC3)ccc2O1,inactive
8,C=CCC[C@@H](Cc1ccc(F)cc1)C(=O)O[C@@H](CNC(=O)[C@@H](CC=C)CC(=O)N(CCO)Cc1ccccc1)c1ccccc1,active
9,CN(C)CC(=O)N[C@H]1CC[C@H](CCNC(=O)C2CCC2)O[C@H]1CO,inactive
10,C[C@@H]1CN([C@H](C)CO)C(=O)c2cc(NC(=O)Nc3ccccc3)ccc2O[C@@H](C)CCCCO[C@H]1CN(C)Cc1ccc(C(F)(F)F)cc1,active
11,COc1ccc(CN2C[C@@H](C)[C@H](OC)CN(C)C(=O)c3ccc(NC(=O)c4nc5ccccc5s4)cc3OC[C@@H]2C)cc1,inactive
12,C[C@@H]1CN([C@@H](C)CO)C(=O)c2cc(NC(=O)Cc3cn(C)c4ccccc34)ccc2O[C@H]1CN(C)Cc1ccc(Oc2ccccc2)cc1,inactive
13,Cc1noc(C)c1S(=O)(=O)N(C)C[C@H]1Oc2ccc(NC(=O)C3CC3)cc2CC(=O)N([C@@H](C)CO)C[C@@H]1C,inactive
14,O=C1c2ccccc2[C@](Cc2ccccc2I)(C(=O)NCCN2CCOCC2)[C@H](c2ccc(CO)cc2)N1C1CCCCC1,active
15,NNS(=O)(=O)c1ccc(Oc2ccc(S(=O)(=O)NN)cc2)cc1,active
16,COc1ccc(NC(=O)Nc2cccc3c2O[C@@H](CN(C)Cc2ccc(Oc4ccccc4)cc2)[C@H](C)CN([C@H](C)CO)C3=O)cc1,inactive
17,C[C@H](CO)N1C[C@H](C)[C@@H](CN(C)C(=O)c2ccccc2)OCCCC[C@H](C)Oc2ccc(NC(=O)CCC(F)(F)F)cc2C1=O,inactive
18,Cc1cc(C(=O)Nc2cccc3c2O[C@@H](CN(C)C(=O)NC2CCCCC2)[C@H](C)CN([C@@H](C)CO)C3=O)n(C)n1,inactive
19,C[C@@H]1CN([C@@H](C)CO)C(=O)c2cc(NS(=O)(=O)c3ccc(Cl)cc3)ccc2O[C@@H](C)CCCCO[C@@H]1CN(C)Cc1ccc(C(F)(F)F)cc1,inactive
20,CC(C)NC(=O)Nc1ccc2c(c1)CC(=O)N([C@H](C)CO)C[C@@H](C)[C@H](CN(C)S(=O)(=O)c1ccc(Cl)cc1)O2,inactive
21,C[C@@H]1CN([C@H](C)CO)C(=O)c2cc(NC(=O)c3ccccc3)ccc2O[C@@H](C)CCCCO[C@H]1CN(C)Cc1ccc(Cl)c(Cl)c1,active
22,C=CCC[C@@H](Cc1ccc(F)cc1)C(=O)O[C@@H](CNC(=O)[C@H](CC=C)CC(=O)N(CCO)Cc1ccccc1)c1ccccc1,active
23,C[C@H](CO)N1C[C@H](C)[C@H](CN(C)Cc2ccc(-c3ccccc3)cc2)Oc2ccc(NC(=O)Nc3cccc4ccccc34)cc2CC1=O,inactive
24,COc1ccc(CN(C)C[C@H]2OCCCC[C@H](C)Oc3ccc(NC(=O)Cc4ccccc4)cc3C(=O)N([C@H](C)CO)C[C@H]2C)cc1,inactive
25,C[C@@H]1CN([C@@H](C)CO)C(=O)c2cc(NC(=O)Cc3ccccc3)ccc2O[C@@H](C)CCCCO[C@H]1CN(C)C(=O)C1CCCCC1,inactive

row,SMILES,cytotoxicity call
1,C[C@H](CO)N1C[C@H](C)[C@@H](CN(C)Cc2ccc(C(=O)Nc3ccccc3N)cc2)Oc2ccc(NC(=O)Nc3ccc(C(F)(F)F)cc3)cc2C1=O,inactive
2,CNC(=O)CN1CCO[C@H]2CN(C(=O)C(C)C)C[C@@H]21,inactive
3,C[C@H](CO)N1C[C@H](C)[C@H](CN(C)Cc2ccc(C(F)(F)F)cc2)OCCCC[C@H](C)Oc2ccc(NC(=O)CCCN(C)C)cc2C1=O,active
4,NNS(=O)(=O)c1ccc(Cl)cc1,inactive
5,O=C(CCNCCO)c1ccccc1,inactive
6,O=C(N[C@H](c1ccc2ccccc2n1)c1cccs1)C1CCN(Cc2cccc(C(F)(F)F)c2)CC1,inactive
7,C[C@@H]1CCCCO[C@@H](CN(C)Cc2ccc(C(=O)O)cc2)[C@@H](C)CN([C@H](C)CO)C(=O)c2cc(NC(=O)C3CCCCC3)ccc2O1,inactive
8,C[C@H]1CCCN(C(=O)N2c3ccccc3Sc3ccccc32)C1,inactive
9,COc1ccccc1C#Cc1ccc2c(c1)O[C@@H](CN(C)Cc1cccnc1)[C@@H](C)CN([C@H](C)CO)S2(=O)=O,inactive
10,C[C@@H]1CN([C@@H](C)CO)C(=O)c2cc(-c3ccc(C(=O)N(C)C)cc3)cnc2O[C@@H]1CN(C)C(=O)CN(C)C,inactive
11,CCCNC(=O)Nc1ccc2c(c1)C(=O)N(C)C[C@@H](OC)[C@@H](C)CN(Cc1ccc(-c3ccccn3)cc1)[C@H](C)CO2,inactive
12,C[C@@H]1CN([C@H](C)CO)S(=O)(=O)c2ccc(C#Cc3ccc(F)cc3)cc2O[C@@H]1CN(C)CC1CC1,inactive
13,C[C@H](CO)N1C[C@H](C)[C@@H](CN(C)Cc2ccncc2)Oc2ccc(NC(=O)Nc3cccc4ccccc34)cc2CC1=O,active
14,COc1ccc([Si](C)(C)[C@@H]2[C@@H](CCO)O[C@]3(C(=O)N(Cc4ccc(N5C(=O)c6ccccc6Oc6ccccc65)cc4)c4ccccc43)[C@H]2C)cc1,active
15,C[C@@H]1CN([C@@H](C)CO)S(=O)(=O)c2ccc(-c3ccncc3)cc2O[C@@H]1CN(C)Cc1ccc(Oc2ccccc2)cc1,inactive
16,C[C@@H]1CN([C@H](C)CO)C(=O)c2cc(NC(=O)Nc3ccccc3)ccc2O[C@@H]1CN(C)CC1CCCCC1,inactive
17,C[C@@H]1CCCCO[C@@H](CN(C)S(=O)(=O)c2ccc(Cl)cc2)[C@H](C)CN([C@@H](C)CO)C(=O)c2cc(NC(=O)NC3CCCCC3)ccc2O1,inactive
18,C[C@@H]1CN([C@@H](C)CO)C(=O)c2cc(C#CC3(O)CCCC3)cnc2O[C@@H]1CN(C)S(C)(=O)=O,inactive
19,C[C@H](CO)N1C[C@H](C)[C@@H](CN(C)C(=O)Nc2cccc3ccccc23)Oc2ccc(NS(=O)(=O)c3cccs3)cc2CC1=O,inactive
20,C1=C(c2ccccc2)CC(c2ccccc2)=NN=C1c1ccccc1,inactive
21,C[C@@H]1CN([C@H](C)CO)S(=O)(=O)c2ccc(C#Cc3ccccc3F)cc2O[C@@H]1CN(C)CC1CCOCC1,inactive
22,C[C@H]1CN([C@@H](C)CO)C(=O)c2cc(NC(=O)Nc3ccc4c(c3)OCO4)ccc2O[C@@H]1CN(C)Cc1ccc(Cl)c(Cl)c1,inactive
23,C[C@@H]1CN([C@H](C)CO)S(=O)(=O)c2ccc(C#CCN(C)C)cc2O[C@H]1CN(C)C(=O)Nc1ccccc1F,inactive
